Experimental findings from the supplement of paper PMC10127200 are described below.

The structures appear in SMILES notation. Where a name gives a salt, the structure may show the parent alone.

The first assay deals with 786-O. Kind of assay: Euclidean distance of Cell Painting phenotypic profile (signed KS, 77 features) to DMSO centroid (dimensionless distance); 5 or 10 uM (library dependent); higher = stronger phenotypic change vs DMSO (phenoactivity). As to conditions: 48 h. The method in brief:
(§1)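 Library compounds were applied at 10 or 5 uM, depending on the library, with 0.1% DMSO final, for 48 h to five cancer lines and a healthy fibroblast line. After staining, cells were imaged confocally at 20X across 9 fields per well, and Harmony extracted 77 features, each scored as a signed Kolmogorov-Smirnov statistic against vehicle wells on the same plate. Phenoactivity is the Euclidean distance between each profile and the median vehicle profile, with profiles first plate-position corrected, correlation-weighted and averaged over replicates at the top dose.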
With `CC(C)c1c(C(=O)Nc2ccccc2)c(-c2ccccc2)c(-c2ccc(F)cc2)n1CC[C@@H](O)C[C@@H](O)CC(=O)O` [atorvastatin], the Euclidean distance stood at 1.57.
`C[C@@H]1CC(=O)NN=C1c1ccc(NN=C(C#N)C#N)cc1` [Levosimendan] had an Euclidean distance of 1.83.
The same measure, in the same setting: then `CCN1CCCC1CNC(=O)c1cc(S(=O)(=O)CC)c(N)cc1OC` (stereo unspecified) [Amisulpride], with 1.04.
Still for that read-out and setting: then `NS(=O)(=O)NCCNc1nonc1/C(=N/O)Nc1ccc(F)c(Br)c1`, with 1.34; and `CCCCOCCOCCOCc1cc2c(cc1CCC)OCO2` [Piperonyl butoxide], with 0.659.
On the same count and under the same terms, the result for `CCN(CC)CCNC(=O)c1ccc(N)cc1` [Procainamide HCl] reads 0.693; that for `CN1[C@@H]2CC[C@H]1C[C@@H](OC(c1ccccc1)c1ccccc1)C2` [Benztropine mesylate], 1.38.

A further assay concerns A549. Described as above. As to conditions: 48 h. The method in brief: as §1
In turn, `Cc1cc(Nc2nc(N[C@@H](C)c3ccc(F)cc3)c(C#N)cc2F)n[nH]1` came in with an Euclidean distance of 3.48.
Regarding `CC1(C)S[C@@H]2[C@H](NC(=O)[C@H](N)c3ccc(O)cc3)C(=O)N2[C@H]1C(=O)O` [Amoxicillin Sodium], the Euclidean distance worked out at 1.17.
On the same count and under the same terms, the result for `CONC(=O)Nc1ccc(-c2sc3c(c2CN(C)C)c(=O)n(-c2ccc(OC)nn2)c(=O)n3Cc2c(F)cccc2F)cc1` [Relugolix] reads 0.927.
The same measure, in the same setting: then `CCCCCCCCN=C(N)NC(N)=NCc1ccc(Cl)c(Cl)c1` [Olanexidine Hydrochloride semihydrate], with 4.86; and `N[C@@H](CC(=O)O)C(=O)O` [L-aspartic Acid], with 1.3.
Take `O=C(c1ccc(F)c(F)c1Nc1ccc(I)cc1F)N1CC(O)([C@@H]2CCCCN2)C1` [Cobimetinib (GDC-0973. RG7420)]: the Euclidean distance is 2.56.
For `CN(C)CCN1C(=O)c2cccc3cc(N)cc(c23)C1=O` [Amonafide], the Euclidean distance turned out to be 4.
The same measure, in the same setting: then `Nc1nc(NC2CC2)c2ncn([C@H]3C=C[C@@H](CO)C3)c2n1` [Abacavir sulfate], with 1.86.
In turn, `CC(C)(C)NCC(O)c1ccc(O)c(CO)c1` (stereo unspecified) [Salbutamol Sulfate] came in with an Euclidean distance of 0.928.
The same measure, in the same setting: then `CCOc1cc(N)c([N+](=O)[O-])cc1C(=O)NC1CCN(CC2CC=CCC2)CC1` (stereo unspecified) [Cinitapride Hydrogen Tartrate], with 1.05; and `CN1CCC(=C2c3ccccc3CCc3cccnc32)CC1` [Azatadine dimaleate], with 1.59.
Same read-out and setting: then `O=C1c2ccc(Nc3ccc(F)cc3F)cc2CCc2ccc(OC[C@H](O)CO)cc21` [Skepinone-L], with 1.85.
Same read-out and setting: the result for `CCc1nc(C(N)=O)c(Nc2ccc(N3CCC(N4CCN(C)CC4)CC3)c(OC)c2)nc1NC1CCOCC1` [Gilteritinib (ASP2215)] reads 3.06.
In turn, `O=C(O)c1cc(=O)c2ccccc2o1` [Chromocarb] came in with an Euclidean distance of 0.437.
On the same count and under the same terms, then `CCCCCCCCCCCCCCCCCCOCC(O)CO` (stereo unspecified) [Batyl alcohol], with 0.609; and `CC(C)c1nc(CN(C)C(=O)N[C@H](C(=O)N[C@@H](Cc2ccccc2)C[C@H](O)[C@H](Cc2ccccc2)NC(=O)OCc2cncs2)C(C)C)cs1` [Ritonavir], with 1.26.
`CSc1nc2cc(Cl)c(Oc3cccc(Cl)c3Cl)cc2[nH]1` [Triclabendazole]: the Euclidean distance came out at 0.638.
On the same count and under the same terms, then `CCNC(=O)[C@@H]1CCCN1C(=O)[C@H](CCCNC(=N)N)NC(=O)[C@H](CC(C)C)NC(=O)[C@@H](CC(C)C)NC(=O)[C@H](Cc1ccc(O)cc1)NC(=O)[C@H](CO)NC(=O)[C@H](Cc1c[nH]c2ccccc12)NC(=O)[C@H](Cc1c[nH]cn1)NC(=O)[C@@H]1CCC(=O)N1` [Leuprolide Acetate], with 0.754; and `CC(=O)Oc1ccc(C(c2ccc(OC(C)=O)cc2)c2ccccn2)cc1` [Bisacodyl], with 1.2.
Compound `O=C(CCc1ccc(O)cc1)c1c(O)cc(O)cc1O` [Phloretin] came in with an Euclidean distance of 0.656.
The same measure, in the same setting: the result for `CC1(C)S[C@@H]2[C@H](NC(=O)[C@H](N)c3ccccc3)C(=O)N2[C@H]1C(=O)O` [Ampicillin Trihydrate] reads 1.2.
The same measure, in the same setting: then `OC(CCN1CCCC1)(c1ccccc1)C1CCCCC1` (stereo unspecified) [Procyclidine HCl], with 0.891.
Same read-out and setting: then `CCN1C(=O)NC(c2ccccc2)C1=O` (stereo unspecified) [Ethotoin], with 0.725; and `NCCCCCNCC12CC3CC(CC(C3)C1)C2` [IEM 1754 dihydrobroMide], with 0.504; and `CCN(CC)CC(=O)Nc1c(C)cccc1C` [Lidocaine hydrochloride], with 0.8.
Take `O=C1c2c(O)cccc2Cc2cccc(O)c21` [Dithranol]: the Euclidean distance amounted to 0.754.
Regarding `Cc1ccc(/C(=C\CN2CCCC2)c2cccc(/C=C/C(=O)O)n2)cc1` [Acrivastine], the Euclidean distance stood at 0.966.
The same measure, in the same setting: the result for `C=C(C)[C@@H]1CC[C@]2(CO)CC[C@]3(C)[C@H](CC[C@@H]4[C@@]5(C)CC[C@H](O)C(C)(C)[C@@H]5CC[C@]43C)[C@@H]12` [Betulin] reads 0.846; that for `COc1ccc2[nH]cc(CCNC(C)=O)c2c1` [Melatonin], 0.391.
On the same count and under the same terms, then `CO/N=C(\C(=O)N[C@@H]1C(=O)N2C(C(=O)OCOC(=O)C(C)(C)C)=C(/C=C\c3scnc3C)CS[C@H]12)c1csc(N)n1` [Cefditoren Pivoxil], with 0.732; and `N=C(N)c1ccc(N=NNc2ccc(C(=N)N)cc2)cc1` [Diminazene Aceturate], with 1.11; and `CN[C@H](CC(C)C)C(=O)N[C@H]1C(=O)N[C@@H](CC(N)=O)C(=O)N[C@H]2C(=O)N[C@H]3C(=O)N[C@H](C(=O)N[C@H](C(=O)O)c4cc(O)cc(O)c4-c4cc3ccc4O)[C@H](O)c3ccc(c(Cl)c3)Oc3cc2cc(c3O[C@@H]2O[C@H](CO)[C@@H](O)[C@H](O)[C@H]2O[C@H]2C[C@](C)(N)[C@H](O)[C@H](C)O2)Oc2ccc(cc2Cl)[C@H]1O` [Vancomycin HCl], with 0.761.
`CC(C)c1c(C(=O)Nc2ccccc2)c(-c2ccccc2)c(-c2ccc(F)cc2)n1CC[C@@H](O)C[C@@H](O)CC(=O)O` [atorvastatin] came in with an Euclidean distance of 1.35.
Still for that read-out and setting: the result for `C[C@@H]1CC(=O)NN=C1c1ccc(NN=C(C#N)C#N)cc1` [Levosimendan] reads 0.486; that for `CCN1CCCC1CNC(=O)c1cc(S(=O)(=O)CC)c(N)cc1OC` (stereo unspecified) [Amisulpride], 0.717.
Compound `NS(=O)(=O)NCCNc1nonc1/C(=N/O)Nc1ccc(F)c(Br)c1` showed an Euclidean distance of 1.13.
Same read-out and setting: then `CCCCOCCOCCOCc1cc2c(cc1CCC)OCO2` [Piperonyl butoxide], with 1.99.
On the same count and under the same terms, the result for `CCN(CC)CCNC(=O)c1ccc(N)cc1` [Procainamide HCl] reads 1.02.
Same read-out and setting: the result for `CN1[C@@H]2CC[C@H]1C[C@@H](OC(c1ccccc1)c1ccccc1)C2` [Benztropine mesylate] reads 0.973.
